The text below walks through data of the supplement of paper PMC6555819.

Assay in all cases: PBM binding z-score (relative to random genomic background probes); higher = stronger binding; sequences stand for … in GC…GCGATTGACAGCGTAGAATGAAGG
The subject of assay [1] is FXR:RXRa (NR concentration 270 nM, RXRa partner concentration 90 nM). The essentials: (§1)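 Regression normalization was applied to scanned fluorescence from custom Agilent 4×180K protein-binding microarrays. Before scanning, arrays were incubated 1 h with ligand-free nuclear receptor dimers, and binding was detected with antibodies against each partner (one per run). Binding z-scores use the random background probes as reference.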

Assay [2] relates to LXRa:RXRa (NR concentration 270 nM, RXRa partner concentration 90 nM). The essentials:
as §1

Assay [3] deals with LXRa homodimer (NR concentration 270 nM). The essentials: as §1
In assay [4] the test system is LXRb:RXRa (NR concentration 270 nM, RXRa partner concentration 90 nM). The essentials:
as §1

Assay [5] concerns LXRb homodimer (NR concentration 270 nM). In short, it runs like this: as §1
For assay [6], the system named is PPARa:RXRa (NR concentration 270 nM, RXRa partner concentration 90 nM). The essentials: as §1
For assay [7], the system named is PPARg:RXRa (NR concentration 180 nM, RXRa partner concentration 90 nM). In short, it runs like this: as §1
Assay [8] relates to PPARg:RXRa 270nM:90nM, anti-RXR (NR concentration 270 nM, RXRa partner concentration 90 nM). The essentials: as §1
In assay [9] the test system is PPARg:RXRa 30nM:10nM, anti-RXR (NR concentration 30 nM, RXRa partner concentration 10 nM). The essentials:
as §1

The subject of assay [10] is PPARg:RXRa 90nM:30nM, anti-RXR (NR concentration 90 nM, RXRa partner concentration 30 nM). In short, it runs like this:
as §1

In the case of GCTCCTAGGTCAACTGATGGTCAGCTAAAGCTCG, the PBM binding z-score in assay [1] stood at 4.73; in assay [2], 3.62; in [3], 0.561; in assay [4] it was 3.01; in [5], 0.879; in assay [6], 4.1. For the same sequence, the PBM binding z-score in assay [7] was determined as 2.53; in assay [8] it was 3.46; in [9], 1.21; in [10], 2.51.
On to TCTAGTTGATCACGGAGGTCACACACGACGGGTA, for which the PBM binding z-score was found to be 2.88 in assay [1]; 3.08 in [2]; 1.8 in assay [3]; 3.27 in assay [4]; 0.399 in [5]; 3.76 in assay [6]. Moreover, the PBM binding z-score stood at 2.09 in assay [7], 3.19 in assay [8], 3.41 in assay [9] and 2.99 in assay [10].
As for ATCTCTAGGTAACCAAGTTCAGTCAATGCCGAAC, the PBM binding z-score in assay [1] worked out at 0.839; in assay [2], 1.13; in [3] it was 1.15; in [4], 1.16; in assay [5], 0.769; in assay [6], 1.56. The PBM binding z-score in assay [7] was 0.836; in [8], 0.815; in [9], 0.185; in assay [10] it was 0.74.
Consider CGAAGGAGGGCATGAGTTGATAGCAAATGCCGAT, for which the PBM binding z-score is -0.0276 in assay [1]; -0.0888 in assay [2]; -0.504 in assay [3]; -0.073 in assay [4]; -0.785 in assay [5]; 0.988 in assay [6]. Further, the PBM binding z-score in assay [7] is 1.13; in [8] it was 1.1; in [9], 0.326; in assay [10], 0.97.
As to CCTTACGGTTCAAGGTTATAGCACGGGTGGTACG, the PBM binding z-score in assay [1] is 2.11; in assay [2], 1.96; in [3], 0.742; in assay [4] it was 1.66; in assay [5], 0.441; in assay [6], 2.53. For the same sequence, the PBM binding z-score in [7] came to 0.899; in [8] it was 1.18; in [9], 0.229; in assay [10], 0.767.
As for CCTACTGGGACAAGGTCATTGATCAGTCAAAGCA, the PBM binding z-score came out at 3.62 in assay [1]; 3.43 in assay [2]; 1.26 in assay [3]; 3.06 in assay [4]; 0.0323 in assay [5]; 4.22 in assay [6]. For the same sequence, the PBM binding z-score in assay [7] came out at 4.54; in assay [8], 4.7; in assay [9], 1.99; in assay [10] it was 3.78.
TCTTGTAGATCAAGCCGGTTAAGAAAGCCTGAGT: the PBM binding z-score is 0.845 in assay [1]; 0.416 in [2]; -0.282 in assay [3]; 0.245 in [4]; -0.0874 in assay [5]; 0.538 in [6]. The PBM binding z-score is -0.597 in [7], 1.31 in [8], 2.88 in assay [9] and 1.97 in [10].
Regarding CTCGAAAGGTCGGTAGAGGTGAGTATACGGATAA, the PBM binding z-score in assay [1] was 2.48; in assay [2], 2.01; in [3] it was 0.0371; in assay [4], 1.32; in assay [5], -0.315; in [6], 2.86. For the same sequence, the PBM binding z-score was 1.02 in [7], 1.75 in assay [8], 0.538 in assay [9] and 0.994 in [10].
On to CGAACGAGGGCATGAGTGGATAGCAAATGCCGAT, for which the PBM binding z-score is 0.364 in [1]; 0.334 in assay [2]; -0.533 in assay [3]; 0.059 in assay [4]; -0.983 in assay [5]; 1.22 in assay [6]. The PBM binding z-score came to 1.27 in [7], 0.947 in assay [8], 0.0449 in assay [9] and 0.449 in assay [10].
Turning to GCTGATAGGTCAGGTTGGTCAGCTAACGGGTACG, the PBM binding z-score in assay [1] is 2.43; in assay [2] it was 2.19; in assay [3] it was -0.0156; in [4], 1.67; in assay [5] it was 0.114; in assay [6], 2.71. Further, the PBM binding z-score in assay [7] is 0.952; in assay [8], 1.4; in assay [9], -0.0509; in assay [10], 0.754.
In the case of CCTAGCAGGCCAGGGTCTCTCAAGCATTTCGCTT, the PBM binding z-score in assay [1] was -0.78; in assay [2], -0.742; in assay [3], -0.767; in assay [4], -0.956; in [5], -1.15; in assay [6], -0.63. Further, the PBM binding z-score in [7] is -0.954; in assay [8] it was -0.991; in assay [9], -1.16; in assay [10], -1.4.
